Tau ThT inhib: qHTS for Inhibitors of Tau Fibril Formation, Thioflavin T Binding; recombinant tau K18 P301L, heparin-induced fibrillization, ThT fluorescence; Potency, µM (doses to about 57.4 µM), for inactives: at the highest dose activity, negative = inhibition, most hits filed as inhibitors; hit rate 2.1% among 270,000; AID 1460, 2008; also: potency is read from the fitted curve at half-maximal effect; nearly all actives have a fitted effect of over 55% in size
Target sequence (P10636 561-689 P618L limits assumed): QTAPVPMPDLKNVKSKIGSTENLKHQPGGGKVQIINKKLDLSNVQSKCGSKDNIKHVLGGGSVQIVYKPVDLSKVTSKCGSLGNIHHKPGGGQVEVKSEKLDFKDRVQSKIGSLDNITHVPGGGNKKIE
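Heparin-induced fibrillization of the P301L-mutant K18 repeat-domain fragment of human tau was followed by ThT binding in quantitative high-throughput format.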
G9a inh: qHTS Assay for Inhibitors of Histone Lysine Methyltransferase G9a | Histone-lysine N-methyltransferase EHMT2 (Homo sapiens), Q96KQ7 | hit rate 8.8% among 350,000 | Potency, µM (doses to about 102 µM), inactives show top-dose activity, negative = inhibition, actives largely listed as inhibitors | AID 504332, 2011 | G9a H3K9 monomethylation, AlphaScreen, 2 h; also: potency is read from the fitted curve at half-maximal effect; nearly all actives have a fitted effect of over 75% in size
Target sequence (Q96KQ7 913-1193 limits assumed): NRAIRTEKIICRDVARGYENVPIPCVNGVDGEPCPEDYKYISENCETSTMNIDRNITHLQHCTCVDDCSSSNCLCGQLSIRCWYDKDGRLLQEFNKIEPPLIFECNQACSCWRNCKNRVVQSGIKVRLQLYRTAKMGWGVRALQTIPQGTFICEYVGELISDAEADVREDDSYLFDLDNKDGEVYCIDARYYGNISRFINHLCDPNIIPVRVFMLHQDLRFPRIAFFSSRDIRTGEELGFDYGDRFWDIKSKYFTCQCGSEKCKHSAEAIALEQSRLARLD
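AlphaScreen detection with an anti-monomethyl H3K9 antibody quantified product after a 2 h room-temperature reaction containing 500 nM biotinylated H3K9 peptide, 20 µM SAM and 20 nM enzyme, which had been preincubated 15 min with compound.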
Tau fluor cs: Counterscreen qHTS for Inhibitors of Tau Fibril Formation, Fluorescence Polarization; tau K18 P301L (four-repeat tau fragment) Alexa594 fluorescence, heparin fibrillization; Potency, µM (series often up to 57.7 µM), for the others: top-dose activity change, negative = decrease; hit rate 0.93% among 280,000; also: potency is read from the fitted curve at half-maximal effect; nearly all actives have a fitted effect of over 55% in size
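Human K18 P301L tau (15 uM unlabeled plus 0.24 uM Alexa 594-labeled, final) in 100 mM sodium acetate pH 7 was mixed with compound and 20 uM heparin and incubated 6 hr at 37 C.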
Sfp PPTase inh: qHTS Assay for Inhibitors of Bacillus subtilis Sfp phosphopantetheinyl transferase (PPTase); 4'-phosphopantetheinyl transferase ffp (Bacillus subtilis), Q9F4F7; Biochemical Sfp PPTase activity, qHTS; Potency, µM, for the others: largest response in the series, negative = inhibition, usual class: inhibitors; hit rate 3.5% among 310,000; AID 1490, 2009;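 also: the enzyme is Sfp with the accession as filed and its product quenches rhodamine fluorescence; potency is read from the fitted curve at half-maximal effect; 0% = enzyme reaction without inhibitor and -100% = no enzyme wells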
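Fluorescence-quenching assay: 15 nM Sfp-PPTase preincubated 15 min at room temperature with compound, then 5 uM rhodamine-CoA and 12.5 uM BHQ-2-labelled YbbR peptide added. Fluorescence (ex 525/em 598 nm) read at start and after 30 min; difference gives rate.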
FBPA coupling cs: qHTS Assay for Inhibitors of Fructose-1,6-bisphosphate Aldolase from Giardia Lamblia: Coupling assay counterscreen; activity change, negative = inhibition, % at 58.2 µM, hits read low; AID 2472, 2010; coupling enzyme system counterscreen, AmpLite Red fluorescence; hit rate 0.67% among 290,000; in the data active = activity change below about -30%
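Final compound at 57.5 uM, incubated 10 min at RT with coupling enzyme reagent (glyceraldehyde-3-phosphate), then 20 min with substrate and AmpLite Red detection. Fluorescence read at 525/598 nm; tests interference with the coupling assay, not aldolase inhibition.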
Tau fibril FP: qHTS for Inhibitors of Tau Fibril Formation, Fluorescence Polarization; Microtubule-associated protein tau (Homo sapiens), P10636; K18 P301L tau heparin fibrillization, Alexa594 FP, 6 h; Potency, µM (top dose mostly 57.7 µM), inactives show at the top dose activity, negative = inhibition, usual class: inhibitors; hit rate 0.39% among 280,000; also: potency is read from the fitted curve at half-maximal effect; nearly all actives have a fitted effect of over 55% in size
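Human tau K18 […] P301L fragment, 15 uM unlabeled plus 0.24 uM Alexa 594-labeled tau (final), with compound and 20 uM heparin in 100 mM sodium acetate pH 7; 6 hr at 37 C, then Alexa 594 FP read.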
Active calls of the source: *; ? = inconclusive; nt = no result shown; ! = not confirmed by another sample; [ ] = dose if it differs, or a comment. The list is not random: actives were taken first. Their share in the collection is about 11%. Unless noted, calls follow the shape of the dose curve; as a rule, active = well fitted curve in the direction sought with a large enough effect; inconclusive = small, poorly fitted or top-dose-only effect, or another doubt; inactive = no such curve, though single readings can be large; an effect the other way counts as inactive or inconclusive. Unless noted, % is scaled to controls: 0 for no effect and ±100 for the full control effect.

SMILES	Tau ThT inhib	G9a inh	Tau fluor cs	Sfp PPTase inh	FBPA coupling cs	Tau fibril FP
COC(=O)c1sccc1NC(=S)Nc1cccc(F)c1	-8.9%	nt	-10.7%	-4.0%	-1.4	1.6%
CCOC(=O)C1CCCN(C2CC(=O)N(c3cccc(C(F)(F)F)c3)C2=O)C1 (centres undefined)	-20.2%	?	1.9%	50.1µM*	0.1	5.7%
CCc1nnc(NC(=O)CSc2nc3c([nH]c4ccccc43)c(=O)n2-c2ccc(F)cc2)s1	0.4%	26.7%[59 µM]	-13.1%	nt	nt	-6.7%
CC(=O)NC(Cc1ccccc1)C(=O)N1CCN(C(=S)NCC(C)C)CC1 (centres undefined)	-10.2%	-8.2%[59 µM]	-10.9%	18.6%	-0.5	-4.3%
O=C(c1ccco1)[C@@H]1[C@@H]2C(=O)N(c3ccc(F)cc3)C(=O)[C@@H]2C2c3ccccc3C=CN21 (some centres undefined)	25.1µM*	3.16µM*	?	-28.6%	-39.7*	?
CC(C(=O)Nc1cccc([N+](=O)[O-])c1)N1C(=O)NC2(CCCC2)C1=O (centres undefined)	nt	-10.0%	nt	13.5%	4.5	nt
CNc1oc(-c2ccccc2F)nc1S(=O)(=O)c1ccc(C)cc1	nt	nt	nt	-16.0%	nt	nt
COc1cccc(-c2nc(-c3ccccc3)nc(N3CCN(C)CC3)c2C#N)c1	-4.1%	50.1µM*	-15.8%	-26.7%	-0.9	-0.8%
CS/C(=C\[N+](=O)[O-])Nc1ccc(OC(F)(F)F)cc1	?	50.1µM*	-16.2%	14.6%	-0.6	-0.3%
Cc1cccn2c(=O)cc(COc3cccc(NC(=O)Nc4cccc(Cl)c4)c3)nc12	-2.3%	-1.6%[59 µM]	-17.9%	nt	nt	?
COCCCN1C(=O)/C(=C\c2cccs2)C(C(=O)OC)=C1C	?	?	-9.4%	7.0%	2.1	-4.7%
COc1ccc(CCN2CC(C(=O)NCc3ccc(F)cc3)CC2=O)cc1OC (centres undefined)	-1.4%	-1.7%	-3.8%	8.5%	-0.6	8.9%
COc1ccc(N(C(=O)c2ccco2)C(C(=O)NC2CCCC2)c2ccc(N(C)C)cc2)cc1 (centres undefined)	-18.4%	79.4µM*	-14.1%	-7.0%	3.4	1.8%
CCN(c1ccccc1)S(=O)(=O)c1nnc(NC(=O)C2CCCCC2)s1	3.55µM*	?	-22.0%	nt	nt	5.8%
Cc1ccc(Nc2nc(NCCO)c3ccccc3n2)cc1C	nt	79.4µM*	nt	79.4µM*	2.6	nt
O=C(NCc1ccc2c(c1)OCO2)C1CCC(=O)N1C1CCCC1 (centres undefined)	-3.7%	2.6%[59 µM]	-5.8%	0.9%	0.2	2.8%
O=C(Nc1ccc(C2=NCCN2)cc1)c1ccc(C(=O)Nc2ccc(C3=NCCN3)cc2)c(Cl)c1	9.8%	25.1µM*	-3.5%	9.0%	-1.6	2.1%
COC(OC)c1ccc(C#N)c(=O)[nH]1	-2.4%	6.2%	-3.2%	20.1%	1.8	-1.7%
Nc1ccc(OCCc2ccccc2)cc1	nt	50.1µM*	nt	5.0%	-1.2	nt
CCc1c(C)sc(NC(=O)c2ccco2)c1C#N	nt	nt	nt	-2.3%	-0.8	nt
CC(=O)Nc1cccc(NC(=O)Nc2ccc(C)c(Cl)c2)c1	3.3%	11.6%	-25.6%	7.1%	-0.7	-11.5%
Cc1[nH]c2ccccc2c1C(c1ccncc1)N1CCN(c2ccccc2F)CC1 (centres undefined)	?	11.2µM*	?	8.8%	-4.1	-4.3%
CC(OC(=O)Cc1c[nH]c2ccccc12)C(=O)Nc1ccccc1[N+](=O)[O-] (centres undefined)	nt	31.6µM*	nt	nt	nt	nt
COc1ccc(CCC(=O)Nc2sccc2C#N)cc1	-16.5%	?	-6.0%	-26.4%	-4.4	0.0%
N[C@H](C(=O)O)[C@H](O)C(=O)O	-3.6%	15.4%[12.7 µM]	-1.0%	89.1µM*!	-1.8	-0.7%
SMILES	Tau ThT inhib	G9a inh	Tau fluor cs	Sfp PPTase inh	FBPA coupling cs	Tau fibril FP
CN(C)c1ccc(CNC(=O)c2ccc3c(c2)N(C)C(=O)C2CCCCN32)cc1 (centres undefined)	?	17.8µM*	-15.0%	nt	nt	8.2%
Cn1c(=O)n(C)c2cc(N3CCOCC3)c(NC(=O)c3ccc(C(C)(C)C)cc3)cc21	?	-41.7%[59 µM]	-27.3%	nt	nt	-1.8%
O=C(Cn1c(=O)oc2ccccc21)NCCc1ccccc1Cl	-5.9%	7.7%	-1.1%	8.2%	-7.2	-4.9%
CCOc1ccc(/C=N/Nc2ccccn2)cc1OC	?	-9.5%	-14.2%	56.2µM*	-0.6	4.8%
O=C(NCc1n[nH]c(=S)n1-c1cccc(C(F)(F)F)c1)c1ccco1	nt	12.6µM*	nt	-13.3%	1.0	nt
CCN1CC=C2C(C#N)=C(N)C(C#N)(C#N)C(c3cc(Cl)ccc3Cl)C2C1 (centres undefined)	12.6µM*	?	-24.6%	-14.9%	1.4	?
Cc1ccc(C2CC(=O)n3nc(-c4ccc(F)cc4)nc3S2)cc1 (centres undefined)	?	-26.4%[59 µM]	-5.7%	nt	nt	2.9%
COc1ccc(OC)c(NC(=O)Nc2ccc(Cl)cc2)c1	?	?	14.1µM*[quencher]	-9.2%	-0.7	20.7%
Cc1ccc(S(=O)(=O)Nc2ccc3c(c2)nc2n3CCN(Cc3ccccc3)C2)cc1	?	?	-22.0%	2.1%	-1.1	3.3%
Cn1c(C(=O)c2ccccc2)nc2ccccc21	nt	36.1%	nt	6.0%	0.0	nt
CCc1noc(C)c1C(=O)OCC(=O)N(C)c1c(N)n(Cc2ccccc2)c(=O)[nH]c1=O	nt	50.1µM*	nt	nt	nt	nt
COc1ccc(-c2csc(Nc3ccc(S(=O)(=O)Nc4cc(C)on4)cc3)n2)cc1	?	44.7µM*	?	-24.7%	-1.1	13.6%
COCCCNC(=O)NC(CCC(C)C)c1c(-n2cccc2)sc2c1CCN(C)C2 (centres undefined)	-5.2%	?	-6.9%	nt	nt	-1.8%
O=C(c1cc2ccccc2cc1O)N1CCN(c2ccccc2O)CC1	nt	44.7µM*	nt	nt	nt	nt
S=c1nc(-c2ccc(Cl)cc2)[nH][nH]1	nt	0.562µM*	11.3%	44.7µM*	5.9	-4.7%

From PubChem
